This assay concerns the target VEGF-A121 (Homo sapiens, UniProt P15692 SEQ:1-121). Kind of assay: competition; TR-FRET. As to conditions: tags: glycan-biotinylated for SPR/FRET/AlphaLISA; Acro BioSystems, Biolegend; chain copies: 2 (stated); ssRNA; all G 2'-F; A,C,U 2'-OMe; 5' C6NH2; 3' idT. The procedure:
Briefly, for competition TR-FRET, 2-fold dilutions of thermally equilibrated aptamers were made in TR-FRET Buffer (50 mM MOPS, pH 7.4, 125 mM NaCl, 5 mM KCl, 50 μM CHAPS, 0.1 mg/mL BSA, 1 mM CaCl₂, and 1 mM MgCl₂). 5 μL of aptamer or control solution was added to a 15 μL mix of glycan biotinylated […] (5 nM final), ALEXA FLUOR® 647-labeled Aptamer (30 nM final), and Streptavidin-Eu (Perkin Elmer; 2.5 nM final) in a black wall low volume 384 well plate (Greiner). For control, 5 μl of 1000-fold excess of unlabeled parent aptamer or 5 μl TR-FRET buffer alone was added to the mix of ALEXA FLUOR® 647-labeled aptamer, biotin-VEGF-A, and Streptavidin-Eu. The plate was covered with a plate seal and subsequently incubated in the dark for 1 hour at room temperature. The plate was read on a Biotek CYTATION™ 5 plate reader. Samples were excited at 330 nm and fluorescent values were collected at 665 nm. Data analysis was performed by subtracting the background value and plotting as percent inhibition, normalized to baseline in the absence of competitor. The values were fit by [Inhibitor] vs. response-Variable slope (four parameters) using GraphPad Prism Version 7.0 and then normalized to aptamer control to obtain an IC₅₀ relative to parent aptamer. Data is presented as log values of relative IC₅₀.
Activity of each of these variants were tested using a time resolved competition TR-FRET assay, as described in Example 7, in which a labeled parent was competed with increasing concentrations of unlabeled variants for binding to VEGF-A₁₂₁.
In general terms: Time-resolved FRET reads energy transfer from a long-lived donor to a nearby acceptor.
Sequence of VEGF-A121 (P15692 other isoform, or with tags, fused parts or gaps): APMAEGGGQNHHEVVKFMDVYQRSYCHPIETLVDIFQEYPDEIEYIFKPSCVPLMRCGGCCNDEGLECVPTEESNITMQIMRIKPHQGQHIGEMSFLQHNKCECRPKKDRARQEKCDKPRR
As for “AGGCCGCCUCCGCGCGGAGAGGGUUCAUUCCCUCGUUUGGCGGCUU”, the binding signal was ~9 fold worse IC50 vs Aptamer 26.
For “AGGCCGCCUCCGUGCGGAGGGGUUUCAUUAUCCCGUUUGGCGGCUU”, the binding signal was 4 fold worse IC50 vs Aptamer 26.
With “AGGCCGCCUCCGCGCGGAGAGGUUUCAUUAUCUCGUUUGGCGGCUU” the figure was ~7 fold worse IC50 vs Aptamer 26; with “AGGCCGCCUCCGCGCGGAGGGGUUCAUAUCCCGUUUGGCGGCUU”, ~8 fold worse IC50 vs Aptamer 26.
Under “AGGCCGCCUCCGCGCGGACCGGUUUCAUUACCGGGUUUGGCGGCUU” stands ~9 fold worse IC50 vs Aptamer 26.

The values are drawn from patent US20220098591, “STEM-LOOP COMPOSITIONS AND METHODS FOR INHIBITING VASCULAR ENDOTHELIAL GROWTN FACTOR” (DRIVE THERAPEUTICS LLC, published 2022).
